Results as given in PubChem BioAssay (NCI).
This is part of a sample that, as a whole, favours compounds with a hit. Of some 79,000 tested, about 15% had one in any assay. Activity calls are given as the source filed them. Rule as the data show it: active = growth inhibition above about 70%; inactive = the rest.

Assay: NCI Yeast Anticancer Drug Screen. Data for the mec2-1 strain (AID 157)
Conditions: S. cerevisiae mec2-1 strain, hits give high values
Procedure: Growth inhibition of yeast strains with defined genetic alterations is measured as a screen for potential anti-cancer activity. Selected strains with alterations in DNA damage repair or cell cycle control were exposed to compounds and growth inhibition was measured relative to vehicle treated controls. The strain used in this assay is mec2-1

[1] = at 5.0 µM (retest, dose inferred, filed as 0.5)
[2] = at 50.0 µM (retest, dose inferred, filed as 5.0)

Measured: growth inhibition

O=[N+]([O-])c1cc(S(=O)(=O)F)ccc1Cl
inactive: at 1.2 µM 27% | at 3.7 µM 25% | [1] 50% | at 11.0 µM 35% | [2] 62%
active: at 33.0 µM 95% | at 50.0 µM 94.5% | at 100.0 µM 100%

Nc1nc(N)c(-c2ccc(Cl)c(Cl)c2)c(CP(Cl)(Cl)(Cl)Br)n1
inactive: at 1.2 µM 4% | at 3.7 µM 7% | [1] 39% | at 11.0 µM 13% | at 33.0 µM 38% | at 50.0 µM 42.4% | at 100.0 µM 27%
active: [2] 78%

O=S(=O)(O)c1ccc(Cl)cc1.[Cd]
inactive: at 1.2 µM -2% | at 3.7 µM 5% | [1] 6% | at 11.0 µM 14% | at 33.0 µM 25% | [2] 46% | at 50.0 µM 39.4% | at 100.0 µM 37%

O=c1c2ccccc2[se]n1-c1cccnc1
active: at 11.0 µM 77% | at 33.0 µM 98% | at 100.0 µM 94%
inactive: at 1.2 µM -18% | at 3.7 µM 20% | [1] -20% | [2] 55% | at 50.0 µM -6.2%

O=C(N/N=C/c1cc(Cl)cc(Cl)c1[O-])c1ccccc1O.O=C(N/N=C/c1cc(Cl)cc(Cl)c1[O-])c1ccccc1O.[Zn+2]
active: [1] 97% | at 50.0 µM 91.8%
inactive: [2] 64%

c1ccc([CH2][Pb]([c]2ccccc2)([c]2ccccc2)[c]2ccccc2)cc1
active: [1] 97% | [2] 99% | at 50.0 µM 99.2%

CCOP(=O)(OCC)Oc1cc(C)c(SC#N)c(C)c1
inactive: [1] -2% | [2] 3% | at 50.0 µM 20.6%

O=C1C2CCN(CC2)C1CN1CCOCC1 (centres undefined)
inactive: [1] 22% | [2] -8%
active: at 50.0 µM 90.8%
